RECQ1 inh-1 – inhibitors of human RECQ1 DNA helicase. P46063. RECQ1 DNA unwinding, red fluorescence kinetic read. Potency, µM (top dose mostly 57.3 µM), most hits filed as inhibitors. 240,000 compounds, 0.54% hits; further: nearly all actives have a fitted effect of over 30% in size
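50 nM RECQ1T1 preincubated 15 min with compound in Tris pH 8.0 buffer with MgCl2, DTT, Tween-20 and 2.5 ug/ml poly(dI-dC); started with 200 nM TAMRA/BHQ-2 forked duplex and 2 mM ATP. Unwinding read as fluorescence (525/598 nm), two reads 2 h apart.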
TRb SRC2 PPI – disrupts binding of human TR beta to SRC2. Potency, µM (doses to about 106 µM), most hits filed as inhibitors. 280,000 compounds, 0.065% hits. TRbeta-SRC2 peptide binding, fluorescence polarization; receptor liganded with 1 µM T3; further: nearly all actives have a fitted effect of over 50% in size
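Human TRb ligand-binding domain (0.6 uM) is mixed with 20 nM Texas Red SRC2 peptide and 1 uM T3; after compound addition and 5 hr at ambient temperature, polarization is measured and normalized to unbound and bound controls.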
GoLoco inh red – blocks human Gai1 binding to RGS12 GoLoco peptide, red readout | Potency, µM (series often up to 61.6 µM), usual class: inhibitors | Gai1:RGS12 GoLoco peptide FP, rhodamine, 10 min | 230,000 compounds, 0.44% hits; active means well fitted inhibition curve with a large enough effect, not every such curve was filed as active; inactive means no such curve, though single readings can be large or run the other way; further: nearly all actives have a fitted effect of over 30% in size
Target sequence (P63096 whole entry, looked up): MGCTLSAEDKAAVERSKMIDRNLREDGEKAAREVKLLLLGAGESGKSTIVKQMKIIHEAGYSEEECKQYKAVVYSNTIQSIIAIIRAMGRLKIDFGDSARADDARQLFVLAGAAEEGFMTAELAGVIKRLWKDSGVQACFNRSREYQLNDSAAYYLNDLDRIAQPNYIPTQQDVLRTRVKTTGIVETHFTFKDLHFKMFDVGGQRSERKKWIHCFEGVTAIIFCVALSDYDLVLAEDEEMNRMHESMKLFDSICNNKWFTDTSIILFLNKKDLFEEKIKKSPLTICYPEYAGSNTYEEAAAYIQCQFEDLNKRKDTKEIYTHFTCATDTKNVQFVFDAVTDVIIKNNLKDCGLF
BLM helicase inh – inhibitors of human Bloom syndrome helicase BLM | recombinant BLM DNA unwinding, fluorescence dequenching | 350,000 compounds, 0.2% hits | Potency, µM (highest dose often 56.1 µM), most hits filed as inhibitors | AID 2528; further: nearly all actives have a fitted effect of over 35% in size
ERG Ets-DNA blk – ERG Ets/DNA interaction inhibition | P11308 | fluorescence polarization, His-ERG Ets domain / labelled DNA | Potency, µM (titrated, usually from 76.9 µM), actives largely listed as inhibitors | 370,000 compounds, 0.028% hits | AID 624246; active means well fitted inhibition curve with a large enough effect in the polarisation, with a control signal flat; inconclusive means small, poorly fitted or top-dose-only effect, or effect the other way, or a change in a side signal; inactive means no such curve, though single readings can be large or run the other way; the % refers to the polarisation;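 further: polarization taken with two DNA probes labelled with fluorescein and Texas red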
Target sequence (P11308 whole entry, looked up, the tested form may be a part): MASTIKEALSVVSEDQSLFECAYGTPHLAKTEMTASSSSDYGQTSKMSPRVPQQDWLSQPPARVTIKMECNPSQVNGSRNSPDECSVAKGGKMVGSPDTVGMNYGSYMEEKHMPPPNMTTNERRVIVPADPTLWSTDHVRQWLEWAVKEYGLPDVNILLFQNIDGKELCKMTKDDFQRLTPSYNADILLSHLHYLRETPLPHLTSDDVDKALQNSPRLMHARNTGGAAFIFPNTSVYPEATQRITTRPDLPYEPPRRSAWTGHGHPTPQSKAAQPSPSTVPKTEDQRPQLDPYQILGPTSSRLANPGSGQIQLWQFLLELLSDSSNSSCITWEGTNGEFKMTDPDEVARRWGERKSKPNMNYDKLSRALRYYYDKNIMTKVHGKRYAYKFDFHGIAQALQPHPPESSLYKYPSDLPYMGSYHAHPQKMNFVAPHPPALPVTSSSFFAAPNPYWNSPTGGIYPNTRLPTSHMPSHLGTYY
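His-tagged ERG Ets domain (1 uM in the protein solution; 300mM KCl, 50mM Tris-HCl, 1mM EDTA, 1mM DTT, pH 7.5) received compound, then a probe mix of 5 nM fluorescein-DNA and 100nM Texas-615-DNA. Fluorescence polarization was read for both dyes.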
TexasRed fluor – counter-screen for TRb-SRC2 inhibitors: fluorescence interference. TRb/SRC2 Texas Red total fluorescence interference. Potency, µM (titrated, usually from 106 µM). 280,000 compounds, 0.29% hits. AID 1479; active means well fitted curve in either direction with a large enough effect; inconclusive means small, poorly fitted or top-dose-only effect
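Human TRb ligand-binding domain at 0.6 uM with 20 nM Texas Red SRC2 peptide in Tris buffer containing 1 uM T3 and 5% DMSO, incubated with compound 5 h at ambient temperature. Total fluorescence (555/632 nm) calculated as parallel + 2 × perpendicular.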
RECQ1 conf – confirmation of human RECQ1 helicase inhibitors | shares compounds with RECQ1 inh-1 | RECQ1 helicase DNA unwinding, fluorescence | Potency, µM (series often up to 229 µM), usual class: inhibitors | 610 compounds, 28% hits; further: nearly all actives have a fitted effect of over 45% in size
ADP FP counter – ADP displacement flagged in RECQ1 inhibitor counter-screen | shares compounds with RECQ1 inh-1 | ADP fluorescence polarization displacement counterscreen | Potency, µM (series often up to 228 µM), most hits filed as inhibitors | 530 compounds, 27% hits; further: nearly all actives have a fitted effect of over 45% in size
RECQ1 inh-2 – confirmation of human RECQ1 helicase inhibitors. Potency, µM (highest dose often 119 µM), actives largely listed as inhibitors. AID 504841. 1,100 compounds, 15% hits. recombinant RECQ1 DNA unwinding, red fluorescence. shares compounds with RECQ1 inh-1; further: nearly all actives have a fitted effect of over 50% in size
Of the large screens only hits and unclear results are named; the others gave an inactive call (follow-up assays come after a bar, where shown); [ ] = dose if it differs, or a comment. Shown are actives, neighbours in structure and some others; about 0.71% of the full set was active somewhere. Unless noted, the call rests on the fitted dose curve; in most records, active means well fitted curve in the direction sought with a large enough effect; inconclusive means small, poorly fitted or top-dose-only effect, or another doubt; inactive means no such curve, though single readings can be large; an effect the other way counts as inactive or inconclusive.

OC[C@@H]1O[C@H](OC2[C@@H](O)[C@@H](O)C(O)O[C@@H]2CO)[C@H](O)[C@@H](O)[C@@H]1OC1O[C@H](CO)[C@@H](O)[C@H](O)[C@@H]1O (some centres not stated)	none (no result: GoLoco inh red, ERG Ets-DNA blk)
Cc1ccc(-c2nn(-c3cccc(F)c3)cc2CN2CCN(c3ccccn3)CC2)o1	RECQ1 inh-1 inconclusive | RECQ1 inh-2 inconclusive
COC(=O)COc1ccc(C2Nc3c(Cl)ccc(C(=O)O)c3C3C=CCC32)cc1 (configuration not stated)	RECQ1 inh-1 28µM | RECQ1 inh-2 inconclusive
CC(NC(=O)/C(=C/c1ccc2c(c1)OCO2)NC(=O)c1cccc([N+](=O)[O-])c1)C(=O)O (configuration not stated)	none | RECQ1 conf inactive | ADP FP counter inactive
Cc1cc(C(=O)CSc2nnnn2-c2ccccc2)c(C)n1CC1CCCO1 (configuration not stated)	none
O=C(NCc1ccco1)[C@@H]1CSC2c3ccccc3C(=O)N21 (some centres not stated)	RECQ1 inh-1 inconclusive | RECQ1 inh-2 inconclusive
Cc1nnc(SCC(=O)Nc2c(C)n(C)n(-c3ccccc3)c2=O)n1Cc1ccccc1	none
C=CCc1cccc(/C=N/NC(=O)CN2CCN(Cc3ccccc3)CC2)c1O	RECQ1 inh-1 22µM (no result: GoLoco inh red, ERG Ets-DNA blk) | RECQ1 conf inconclusive | ADP FP counter 11µM
Cc1ccc(-c2nn(-c3cccc(F)c3)cc2CN(Cc2nccn2C)C(C)C)o1	none
Nc1cc2nc[nH]c2cc1N	RECQ1 inh-1 1.8µM, BLM helicase inh inconclusive | RECQ1 conf inactive | ADP FP counter inconclusive
Cc1ccc2nc(NC(=O)C3CCN(S(=O)(=O)c4cc([N+](=O)[O-])ccc4Cl)CC3)sc2c1	RECQ1 inh-1 32µM | RECQ1 inh-2 inconclusive
COCCCNc1c2c3c(cccc3[nH]c1=O)C(=O)c1ccccc1-2	RECQ1 inh-1 25µM, TRb SRC2 PPI inconclusive, GoLoco inh red 4.5µM, ERG Ets-DNA blk 7.1µM, TexasRed fluor inconclusive | RECQ1 inh-2 56µM
N#CC1=C(N)OC2=C(CN(Cc3ccccc3)C/C2=C\c2cccnc2)C1c1cccnc1 (configuration not stated)	TRb SRC2 PPI inconclusive, TexasRed fluor inconclusive
COc1cc(CN2CCCCC2)cc2cc(C(=O)O)c(=O)oc12	none (no result: RECQ1 inh-1, TRb SRC2 PPI, BLM helicase inh, ERG Ets-DNA blk, TexasRed fluor)
Cc1cc(/C=N/Nc2ccc([N+](=O)[O-])cn2)c(C)n1-c1ccc(C(=O)O)cc1	RECQ1 inh-1 18µM, BLM helicase inh inconclusive | RECQ1 conf inconclusive
O=C1NC(=O)/C(=C\c2ccc(O)cc2O)S1	RECQ1 inh-1 22µM | RECQ1 inh-2 13µM
Oc1ccc(N2CCN(c3nc(-c4cccs4)nc4ccccc34)CC2)cc1	RECQ1 inh-1 inconclusive | RECQ1 inh-2 inconclusive
S=C(NCCSCc1c(Cl)cccc1Cl)Nc1ccccc1	RECQ1 inh-1 13µM | RECQ1 conf inactive | ADP FP counter inactive
Cc1ccc(-n2c(Cc3cccn3C)nnc2SCC(N)=O)cc1	none
CC1=Nc2ccccc2/C1=C\c1nc(-c2ccc(C(F)(F)F)cc2)oc1O	none
COc1ccc(OC)c(C2Nc3c(Cl)ccc(C(=O)O)c3C3C=CCC32)c1 (configuration not stated)	none
Cc1ccccc1NC(=O)C1CCN(S(=O)(=O)c2c(C)noc2/C=C/c2ccco2)CC1	none (no result: RECQ1 inh-1, GoLoco inh red)
CN(C)c1ncc2nc(-c3cn(C)c4ccccc34)c(=O)n(C[C@H]3CCCO3)c2n1	none (no result: TRb SRC2 PPI, ERG Ets-DNA blk, TexasRed fluor)
C=CC[C@@H]1C=C[C@H](O/N=C/c2ccc(C(=O)N3[C@H](c4ccc(C)cc4)[C@@H](C)CC[C@H]3C(=O)OC)cc2)[C@@H](CO)O1	RECQ1 inh-1 inconclusive (no result: ERG Ets-DNA blk) | RECQ1 inh-2 inactive
Cc1cccc(NS(=O)(=O)c2ccc3[nH]c4c(c3c2)CCCCCC4)c1	none (no result: RECQ1 inh-1, GoLoco inh red)
Cc1cc(C)c(Nc2cc(S(=O)(=O)O)c(N)c3c2C(=O)c2ccccc2C3=O)c(C)c1	RECQ1 inh-1 inconclusive, TRb SRC2 PPI 45µM | RECQ1 inh-2 32µM
CC(=O)OC1C=C[C@@H](OC(C)=O)C1 (some centres not stated)	none (no result: GoLoco inh red, ERG Ets-DNA blk)
COc1c(O)cc2c(=O)oc3c(OC)c(O)cc4c(=O)oc1c2c34	RECQ1 inh-1 3.2µM, BLM helicase inh 14µM (no result: ERG Ets-DNA blk) | RECQ1 inh-2 0.79µM
COc1ccc(/C=C(\NC(=O)c2ccc(OC)cc2)C(=O)NC(CCSC)C(=O)O)cc1 (configuration not stated)	none | RECQ1 conf inactive | ADP FP counter inactive
Cc1c(Cl)c(C(F)F)nn1CC(=O)NC1C(=O)N2C(C(=O)O)=C(CSc3nnnn3C)CSC12 (configuration not stated)	none | RECQ1 conf inactive | ADP FP counter inconclusive
COc1ccc(Cl)cc1NC(=O)CN(C)CC(=O)Nc1ccc(C)cc1Br	RECQ1 inh-1 35µM | RECQ1 inh-2 inactive
O=C(CSc1nnc(-c2ccncc2)n1Cc1ccco1)Nc1ccccc1Cl	none
Cc1cc(C)cc(NC(=O)c2c(C)oc3nc(C)nc(N4CCCC4)c23)c1	none (no result: RECQ1 inh-1, GoLoco inh red)
Cc1ccc(NC(=O)C2CCN(S(=O)(=O)c3c(C)noc3/C=C/c3ccco3)CC2)nc1	RECQ1 inh-1 35µM | RECQ1 inh-2 inactive
CC(C)(O)C#CC#CCN1CCOCC1	RECQ1 inh-1 inconclusive | RECQ1 inh-2 inactive
O=S(=O)(Nc1nc(-c2sccc2Cl)cs1)c1cc(Cl)ccc1Cl	RECQ1 inh-1 inconclusive | RECQ1 inh-2 inconclusive
Cc1cc(C)n2nc(C(=O)OCC(=O)c3cc(C)n(CC4CCCO4)c3C)nc2n1 (configuration not stated)	none
CO[C@@H]1COC(=O)[C@@H](C)COC(=O)[C@@H](C)NC(=O)C/C=C\[C@@H]1C	none (no result: GoLoco inh red, ERG Ets-DNA blk)
COc1ccccc1Oc1nc2c(c(=O)n(Cc3ccccc3F)c(=O)n2C)n1C	RECQ1 inh-1 inconclusive, BLM helicase inh inconclusive | RECQ1 inh-2 inactive
O=C(NC(Cc1ccccc1)C(=O)O)/C(=C/c1ccco1)NC(=O)c1cccc([N+](=O)[O-])c1 (configuration not stated)	none | RECQ1 conf inactive | ADP FP counter inactive
Cc1nn(C)c2nc(NNC(=O)Nc3cc(Cl)nc(Cl)c3)cc(C(C)C)c12	none (no result: ERG Ets-DNA blk)
COc1cc2ccccc2cc1C(=O)NC(=S)Nc1cccc(C(=O)O)c1	RECQ1 inh-1 inconclusive, BLM helicase inh inconclusive | RECQ1 inh-2 25µM
O=C(O)c1cc(-c2cc3ccccc3o2)nn1-c1ccccc1	none
COc1ccccc1NC(=O)CSc1nc2ccccc2c2nc(-c3ccccc3)nn12	none (no result: RECQ1 inh-1, GoLoco inh red)
Cc1cccc(NC(=O)CN2C(=O)c3cccc4cccc2c34)c1C	none (no result: RECQ1 inh-1, GoLoco inh red)
O=C1NC(=S)S/C1=C\C=C\c1ccc([N+](=O)[O-])o1	RECQ1 inh-1 13µM, TexasRed fluor inconclusive | RECQ1 conf inconclusive
Cc1cc(C(=O)CSc2nc3ccccc3c(=O)n2C)c(C)n1CC1CCCO1 (configuration not stated)	none (no result: ERG Ets-DNA blk)

Screens deposited in PubChem BioAssay by National Center for Advancing Translational Sciences (NCATS).
